Measured values taken from PubChem BioAssay (NCI).
About 83,000 compounds went through this panel and 20% of them were active in at least one assay; those are over-represented in the sample as a whole.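 Interpretation: 100, growth as untreated; towards 0, rising growth inhibition; 0, no net growth; 0 to -100, cell death. Compounds scoring below 10 were considered active.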 The source made the active and inactive calls.

Tests used:
Test in all cases: NCI-60 one-dose screen, 48 h (100 = growth as untreated, 0 = no growth, -100 = all killed)
Details in all cases: 10 µM unless noted
SK-MEL-2 melanoma = tested on: SK-MEL-2 melanoma
EKVX NSCLC = tested on: EKVX NSCLC
SN12C renal = tested on: SN12C renal
UO-31 renal = tested on: UO-31 renal
TK-10 renal = tested on: TK-10 renal
ACHN renal = tested on: ACHN renal
CAKI-1 renal = tested on: CAKI-1 renal
A498 renal = tested on: A498 renal
CCRF-CEM leukemia = tested on: CCRF-CEM leukemia
MOLT-4 leukemia = tested on: MOLT-4 leukemia
SR leukemia = tested on: SR leukemia
OVCAR-8 ovarian = tested on: OVCAR-8 ovarian
OVCAR-5 ovarian = tested on: OVCAR-5 ovarian
OVCAR-4 ovarian = tested on: OVCAR-4 ovarian
SK-OV-3 ovarian = tested on: SK-OV-3 ovarian
IGROV1 ovarian = tested on: IGROV1 ovarian
OVCAR-3 ovarian = tested on: OVCAR-3 ovarian
HS 578T breast = tested on: HS 578T breast
NCI/ADR-RES ovarian = tested on: NCI/ADR-RES ovarian
RPMI-8226 leukemia = tested on: RPMI-8226 leukemia

Measured: growth

CCCCCCCC/C=C/CCCCCCCC1=NC(C)(C)CN1C(C)C
inactive: EKVX NSCLC 10.6% | SN12C renal 16.8% | CAKI-1 renal 31.2% | A498 renal 65.7% | OVCAR-5 ovarian 58.1% | OVCAR-4 ovarian 18.9% | SK-OV-3 ovarian 55.4%
active: SK-MEL-2 melanoma -63.9% | UO-31 renal -17.4% | TK-10 renal -14.8% | ACHN renal -78.3% | CCRF-CEM leukemia -43.4% | MOLT-4 leukemia -63.2% | SR leukemia -46.7% | OVCAR-8 ovarian -20.8% | IGROV1 ovarian -29.9% | OVCAR-3 ovarian -55.7% | HS 578T breast 6.92% | NCI/ADR-RES ovarian -6.48%

Cc1c(C(N)=O)sc2ncn(CC(=O)NN=C3CCCCC3)c(=O)c12
active: SK-MEL-2 melanoma 5.33%
inactive: EKVX NSCLC 96.6% | SN12C renal 96.3% | UO-31 renal 124% | TK-10 renal 106% | ACHN renal 109% | CAKI-1 renal 132% | A498 renal 111% | CCRF-CEM leukemia 113% | MOLT-4 leukemia 109% | SR leukemia 82.9% | OVCAR-8 ovarian 110% | OVCAR-5 ovarian 104% | OVCAR-4 ovarian 110% | SK-OV-3 ovarian 110% | IGROV1 ovarian 135% | OVCAR-3 ovarian 107% | NCI/ADR-RES ovarian 100%

CCCCCCCCOC(=O)C(C)OC(=O)OCCOCCOC(=O)OC(C)C(=O)OCCCCCCCC (configuration not stated)
inactive: SK-MEL-2 melanoma 110% | EKVX NSCLC 94% | SN12C renal 99.3% | UO-31 renal 87.5% | TK-10 renal 115% | ACHN renal 98.8% | CAKI-1 renal 95.8% | A498 renal 119% | CCRF-CEM leukemia 102% | MOLT-4 leukemia 108% | RPMI-8226 leukemia 98.7% | OVCAR-8 ovarian 105% | OVCAR-5 ovarian 81.8% | OVCAR-4 ovarian 117% | SK-OV-3 ovarian 103% | IGROV1 ovarian 104% | OVCAR-3 ovarian 98.6% | HS 578T breast 102% | NCI/ADR-RES ovarian 101%

Cc1c(C(=O)Nc2ccccc2F)sc2c(=O)[nH]cnc12
inactive: SK-MEL-2 melanoma 53.9% | EKVX NSCLC 91% | SN12C renal 96.2% | UO-31 renal 74.6% | TK-10 renal 90.8% | ACHN renal 102% | CAKI-1 renal 74.7% | A498 renal 99.6% | CCRF-CEM leukemia 90.4% | MOLT-4 leukemia 82% | SR leukemia 28.5% | OVCAR-8 ovarian 97% | OVCAR-5 ovarian 123% | SK-OV-3 ovarian 97.5% | IGROV1 ovarian 76.4% | OVCAR-3 ovarian 93.7% | HS 578T breast 98.2% | NCI/ADR-RES ovarian 66.2%

Cc1cc(O)ccc1Sc1ccccc1[N+](=O)[O-]
inactive: SK-MEL-2 melanoma 99.4% | EKVX NSCLC 74.8% | SN12C renal 92.3% | UO-31 renal 52.7% | TK-10 renal 90.6% | ACHN renal 87.4% | CAKI-1 renal 89.8% | A498 renal 87.6% | CCRF-CEM leukemia 93.5% | MOLT-4 leukemia 115% | RPMI-8226 leukemia 82.5% | OVCAR-8 ovarian 97.1% | OVCAR-5 ovarian 99.6% | OVCAR-4 ovarian 90% | SK-OV-3 ovarian 101% | IGROV1 ovarian 90.6% | OVCAR-3 ovarian 96.1% | HS 578T breast 80% | NCI/ADR-RES ovarian 83%

O=[N+]([O-])c1ccc(N/N=C\c2ccc(O)cc2O)nc1
active: CAKI-1 renal 4.77%
inactive: SK-MEL-2 melanoma 28.9% | EKVX NSCLC 29.3% | SN12C renal 50.9% | UO-31 renal 28.1% | TK-10 renal 22.7% | ACHN renal 26.8% | A498 renal 107% | CCRF-CEM leukemia 18.8% | MOLT-4 leukemia 13.6% | SR leukemia 15.3% | OVCAR-8 ovarian 25.4% | OVCAR-5 ovarian 57.9% | OVCAR-4 ovarian 40% | SK-OV-3 ovarian 25.8% | IGROV1 ovarian 28.7% | OVCAR-3 ovarian 74.8% | HS 578T breast 90.8% | NCI/ADR-RES ovarian 20.6%

COc1ccc(/C=C/c2nc3ccccc3c(=O)n2-c2ccc(C#Cc3ccc(C(C)(C)C)cc3)cc2C)c(OC)c1
inactive: SK-MEL-2 melanoma 104% | EKVX NSCLC 85.1% | SN12C renal 89.6% | UO-31 renal 79.5% | TK-10 renal 101% | ACHN renal 105% | CAKI-1 renal 76.9% | A498 renal 110% | CCRF-CEM leukemia 75.8% | MOLT-4 leukemia 76.5% | SR leukemia 42% | OVCAR-8 ovarian 110% | OVCAR-5 ovarian 120% | OVCAR-4 ovarian 97.9% | SK-OV-3 ovarian 103% | IGROV1 ovarian 109% | OVCAR-3 ovarian 87.5% | NCI/ADR-RES ovarian 105%

CCN1C(=O)N(CC)C2C1NN=c1s/c(=C\c3ccc(Br)cc3)c(=O)n12 (configuration not stated)
inactive: SK-MEL-2 melanoma 24.8% | EKVX NSCLC 38.2% | SN12C renal 33.9% | UO-31 renal 35.4% | TK-10 renal 52.7% | ACHN renal 29.2% | CAKI-1 renal 23.8% | A498 renal 12.6% | CCRF-CEM leukemia 11.4% | MOLT-4 leukemia 12.6% | SR leukemia 14% | OVCAR-5 ovarian 35.1% | OVCAR-4 ovarian 65.7% | SK-OV-3 ovarian 16.1% | IGROV1 ovarian 13.3% | HS 578T breast 54%
active: OVCAR-8 ovarian 2.86% | OVCAR-3 ovarian 3.78% | NCI/ADR-RES ovarian 5.64%

O=S(=O)(Cc1ccc(Cl)cc1Cl)c1ccc(Cl)cc1
inactive: SK-MEL-2 melanoma 31.1% | EKVX NSCLC 63.4% | SN12C renal 49.4% | UO-31 renal 46.2% | TK-10 renal 32.6% | ACHN renal 55.7% | CAKI-1 renal 38.1% | A498 renal 42.5% | CCRF-CEM leukemia 10.8% | MOLT-4 leukemia 33.3% | SR leukemia 24.3% | OVCAR-8 ovarian 31.9% | OVCAR-5 ovarian 53.9% | OVCAR-4 ovarian 69.5% | IGROV1 ovarian 36.1%
active: SK-OV-3 ovarian 9.24% | OVCAR-3 ovarian 1.54% | NCI/ADR-RES ovarian -8.57%

COc1cc(CN(c2ccc(C)cc2)C2OC(=O)c3ccccc32)cc(OC)c1OC (configuration not stated)
active: SR leukemia -6.82% | SK-OV-3 ovarian -6.21% | OVCAR-3 ovarian 6.21% | NCI/ADR-RES ovarian -16.7%
inactive: SK-MEL-2 melanoma 55% | EKVX NSCLC 71.8% | SN12C renal 50.1% | UO-31 renal 59.7% | TK-10 renal 93.3% | ACHN renal 56.3% | CAKI-1 renal 49.3% | A498 renal 51.7% | CCRF-CEM leukemia 11.5% | MOLT-4 leukemia 17.9% | OVCAR-8 ovarian 50.1% | OVCAR-5 ovarian 40.3% | OVCAR-4 ovarian 65.9% | IGROV1 ovarian 46.2% | HS 578T breast 59.5%

CNCCCn1c2c(c3ccc(Cl)cc3c1=O)C(=O)c1cc(OC)cnc1-2
inactive: SK-MEL-2 melanoma 77.3% | EKVX NSCLC 63.8% | SN12C renal 39.7% | UO-31 renal 33.4% | TK-10 renal 54.2% | ACHN renal 19.8% | CAKI-1 renal 35.3% | A498 renal 20.5% | OVCAR-8 ovarian 40.8% | OVCAR-5 ovarian 91.9% | OVCAR-4 ovarian 58.8% | SK-OV-3 ovarian 23.7% | IGROV1 ovarian 50.3% | OVCAR-3 ovarian 49.3% | HS 578T breast 71.7% | NCI/ADR-RES ovarian 46.5%
active: CCRF-CEM leukemia -22.5% | MOLT-4 leukemia -29.9% | RPMI-8226 leukemia -56.3%

CN1C(=O)N(C)C2C1NN=c1s/c(=C\c3ccsc3)c(=O)n12 (configuration not stated)
inactive: SK-MEL-2 melanoma 56.4% | EKVX NSCLC 65.8% | SN12C renal 58.8% | UO-31 renal 56% | TK-10 renal 76.8% | ACHN renal 47% | CAKI-1 renal 35.7% | CCRF-CEM leukemia 28.8% | MOLT-4 leukemia 49.7% | RPMI-8226 leukemia 58% | OVCAR-8 ovarian 59.5% | OVCAR-5 ovarian 72.6% | OVCAR-4 ovarian 89.5% | SK-OV-3 ovarian 59.7% | IGROV1 ovarian 46.9% | OVCAR-3 ovarian 14.9% | HS 578T breast 53.9% | NCI/ADR-RES ovarian 39.8%
active: A498 renal 7.47%

NC(CCC(=O)NC(CS)C(=O)NCC(=O)O)C(=O)O (configuration not stated)
inactive: SK-MEL-2 melanoma 100% | EKVX NSCLC 99.8% | SN12C renal 108% | UO-31 renal 85.9% | TK-10 renal 154% | ACHN renal 104% | CAKI-1 renal 100% | A498 renal 127% | CCRF-CEM leukemia 121% | MOLT-4 leukemia 102% | SR leukemia 97.3% | OVCAR-8 ovarian 98.7% | OVCAR-5 ovarian 97.6% | OVCAR-4 ovarian 108% | SK-OV-3 ovarian 116% | IGROV1 ovarian 98.1% | OVCAR-3 ovarian 110% | HS 578T breast 107% | NCI/ADR-RES ovarian 107%

O=C(O/C(=C/c1ccccc1)C(F)(F)F)c1ccccc1
inactive: SK-MEL-2 melanoma 103% | EKVX NSCLC 103% | SN12C renal 99.3% | UO-31 renal 102% | TK-10 renal 103% | ACHN renal 110% | CAKI-1 renal 99% | A498 renal 88.7% | CCRF-CEM leukemia 106% | SR leukemia 69.6% | OVCAR-8 ovarian 101% | OVCAR-5 ovarian 101% | OVCAR-4 ovarian 103% | SK-OV-3 ovarian 111% | IGROV1 ovarian 120% | OVCAR-3 ovarian 103% | NCI/ADR-RES ovarian 103%
active: MOLT-4 leukemia 7.51%

CCN1C(=O)N(CC)C2C1NN=c1s/c(=C\c3ccco3)c(=O)n12 (configuration not stated)
inactive: SK-MEL-2 melanoma 30% | EKVX NSCLC 36.3% | SN12C renal 47.5% | UO-31 renal 60% | TK-10 renal 57.6% | ACHN renal 54.9% | CAKI-1 renal 46% | A498 renal 21.5% | CCRF-CEM leukemia 10% | MOLT-4 leukemia 31.7% | SR leukemia 17% | OVCAR-8 ovarian 27.8% | OVCAR-5 ovarian 36.7% | OVCAR-4 ovarian 63.3% | SK-OV-3 ovarian 31.6% | IGROV1 ovarian 36.9% | HS 578T breast 29.6%
active: OVCAR-3 ovarian -12% | NCI/ADR-RES ovarian 9.31%

c1cc2c(cc1-c1cnc3nonc3n1)OCO2
inactive: SK-MEL-2 melanoma 115% | EKVX NSCLC 93.4% | SN12C renal 103% | UO-31 renal 87.9% | TK-10 renal 105% | ACHN renal 73.3% | CAKI-1 renal 84.4% | A498 renal 86.9% | CCRF-CEM leukemia 46% | MOLT-4 leukemia 80.3% | SR leukemia 21.4% | OVCAR-5 ovarian 93.7% | OVCAR-4 ovarian 95.3% | SK-OV-3 ovarian 82.8% | IGROV1 ovarian 102% | OVCAR-3 ovarian 70.5% | HS 578T breast 99.1% | NCI/ADR-RES ovarian 93.2%

N/C(=N\OC(=O)c1ccccc1)C(Cc1ccccc1)C(=O)NOC(=O)c1ccccc1 (configuration not stated)
active: UO-31 renal -59.5% | CAKI-1 renal -44.6% | CCRF-CEM leukemia 9.98% | IGROV1 ovarian -63.2% | HS 578T breast -14.5%
inactive: SK-MEL-2 melanoma 89.7% | EKVX NSCLC 59.2% | SN12C renal 68.8% | TK-10 renal 78.3% | ACHN renal 15.1% | A498 renal 59.5% | MOLT-4 leukemia 35.2% | RPMI-8226 leukemia 16.4% | OVCAR-8 ovarian 38% | OVCAR-5 ovarian 101% | OVCAR-4 ovarian 66.8% | SK-OV-3 ovarian 103% | OVCAR-3 ovarian 51.3% | NCI/ADR-RES ovarian 18.3%
